# The source made the active and inactive calls.
# Experiment: small-molecule binders of probe aLefty1, primary screen, biochemical, small-molecule microarray, 635/667 nm fluorescence (AID 1153);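 also: score merges spot fluorescence with signal-to-noise ratio from the scanned slide images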
# Conditions: higher = more signal
row,SMILES,composite z-score
1,CC(C)C(O)C1C=CC2C(=O)N(c3ccccc3)C(=O)C2N1Nc1ccccc1 (stereo not given),-0.0163
2,CCCCC(CC)C(O)C1C=CC2C(=O)N(c3ccccc3)C(=O)C2N1Nc1ccc(C#N)cc1 (stereo not given),0.834
3,COc1ccc(CCNC(=O)[C@@]2(Cc3ccccc3I)c3ccccc3C(=O)N(C3CCCCC3)[C@H]2c2ccc(CO)cc2)cc1,-0.104
4,[N-]=[N+]=Nc1ccccc1C[C@@]1(C(N)=O)N=C(c2ccc(OCCCO)cc2)O[C@@H]1c1ccccc1N=[N+]=[N-],0.0211
5,C=CCN1C(=O)[C@]2(CCS(=O)(=O)c3ccccc3)N=C(c3ccc(OCCCO)cc3)O[C@@H]2c2ccccc21,0.303
6,NC(=O)NCC#Cc1ccc2c(c1)[C@]1(C(=O)N2)[C@H](c2ccccc2OCCO)N2[C@H](c3ccccc3)[C@H](c3ccccc3)OC(=O)[C@H]2[C@@H]1C(=O)O,-0.278
7,NCCCCCNC(=O)[C@H]1C[C@H]2C(=O)N3CCC[C@H]3C(=O)N2[C@H]1c1cccc(OCCO)c1,0.984
8,COc1ccc([Si](C)(C)[C@@H]2[C@@H](CCO)O[C@]3(C(=O)N(Cc4cccc(NC(=O)[C@H](C)O)c4)c4ccccc43)[C@H]2C)cc1,0.286
9,CCCCN1CC=CC23O[C@@H]4/C=C\CCCOC(=O)C4[C@H]2C(=O)N(CCO)[C@@H]3C1=O (stereo not given in full),-0.297

# Experiment: PSAC antagonists in infected red cells, primary screen, cell-based, P. falciparum Indochina, OD700, 1 h (AID 1154)
# Conditions: P. falciparum Indochina infected RBC osmotic lysis, higher = more signal, called active from +8 up or from −8 down
row,SMILES,z-score
1,[N-]=[N+]=NCc1ccccc1[C@@H]1OC(c2ccc(OCCCO)cc2)=N[C@]1(CCS(=O)(=O)c1ccccc1)C(=O)O,18.8 (active)
2,CC1CC/C=C\[C@H]2OC34C=CCN(c5ccc(Cl)cc5)C(=O)[C@H]3N(C(C)CO)C(=O)[C@]4(C)C2C(=O)O1 (stereo not given in full),0.685 (inactive)
3,C=CC[C@]1(C(=O)N2CCCCC2)N=C(c2ccc(OCCCO)cc2)O[C@H]1c1ccccc1CN=[N+]=[N-],23.1 (active)
4,COc1ccc([Si](C)(C)[C@H]2[C@H](CC(=O)N3CCC[C@H]3CO)O[C@@]3(C(=O)N(Cc4ccc(N5CCOC5=O)cc4)c4ccccc43)[C@@H]2C)cc1,9.5 (active)
5,Cc1cc(C)c(C(O)C2C=CC3C(=O)N(c4ccccc4)C(=O)C3N2Nc2ccccc2F)c(C)c1 (stereo not given),1.33 (inactive)
6,CC[C@@H]1O[Si](C(C)C)(C(C)C)c2c1cc(-c1cc(C)c(OC)c(C)c1)nc2-c1ccc(Oc2ccccc2)cc1,-0.261 (inactive)
7,O[C@@H](Cc1ccccc1)[C@@H](/C=C/C1CC1)N(CC#Cc1ccccc1)Cc1ccccc1Br,2.05 (inactive)
8,COC(=O)C/C=C/C[C@]1(O)C(=O)N(C)c2ccccc21,-0.526 (inactive)
9,C=CC[C@@]1(C(=O)NCCCOC)N=C(c2ccc(OCCCO)cc2)O[C@@H]1c1ccccc1N=[N+]=[N-],30.7 (active)
10,COC(=O)[C@@H]1N=C(c2ccc(OCCCO)cc2)O[C@@H]1C,19 (active)
11,CCCC=C(CCC)[C@@H](NC(=O)c1cccs1)c1ccc(C(=O)OC)cc1,-1.3 (inactive)
12,COc1cc(NN2C(C(O)c3cc(OC)c(OC)c(OC)c3)C=CC3C(=O)N(C)C(=O)C32)cc(OC)c1OC (stereo not given),0.367 (inactive)
13,COc1cc(OC)c(C(O)C2C=CC3C(=O)N(Cc4ccccc4)C(=O)C3N2n2cnnc2)cc1Br (stereo not given),-0.0011 (inactive)
14,C=CCC(OC(C)=O)[C@@H]1[C@@H](N(Cc2cc3ccccc3o2)C(=O)Cc2ccc(F)cc2)c2cc(OCCCO)ccc2N1C(=O)Cc1ccc2ccccc2c1 (stereo not given in full),1.23 (inactive)
15,COc1ccc(CCNC(=O)[C@@H]2c3ccccc3C(=O)N(C3CCCCC3)[C@H]2c2ccc(CO)cc2)cc1,2.58 (inactive)
16,C[N+](C)(C)CCCC[C@@H]1NC(=O)[C@@H]2C[C@H](C(=O)NCCCCCCN)[C@H](c3cccc(OCCO)c3)N2C1=O,2.07 (inactive)
17,O=C1C2C=CC(C(O)C3CC=CCC3)N(Nc3ccccc3)C2C(=O)N1c1ccccc1 (stereo not given),3.38 (inactive)
18,O=C1C2C=CC(C(O)c3ccco3)N(Nc3ccccc3F)C2C(=O)N1c1ccccc1 (stereo not given),0.188 (inactive)
19,COC(=O)c1c(CC[C@@H](CO)NC(=O)N2CCC[C@H]2Cn2cc(C3(O)CCCCC3)nn2)oc(C(C)=O)c1C(=O)OC,1.35 (inactive)
20,C=C(/C(=C/C[C@H](OC(=O)c1ccncc1)c1ccc(CO)o1)c1cnc2ccccc2c1)C(C)C,6.75 (inactive)
21,COCC(=C=CC[C@H](O)c1ccccc1OCCO)C[C@H](O)c1ccccn1,3.61 (inactive)

# Source: PubChem BioAssay
